Assay results taken from paper PMC5540273 (PLoS ONE, 2017).

Tests used:
Settings in all cases: concentration: 1 μM,replicates: in singlicate; n = 1
PRKD3 = system: PRKD3
PRKG1 = system: PRKG1
PRKG2 = system: PRKG2
PRKR = system: T1, PRKR
T1 construct: gene EIF2AK2

PRKX = system: PRKX
PRP4 = system: PRP4
PYK2 = system: T2, PYK2
T2 construct: gene PTK2B

QSK = system: QSK
RAF1 = system: RAF1
RET = system: RET
RIOK1 = system: RIOK1
RIOK2 = system: RIOK2
RIOK3 = system: RIOK3
RIPK1 = system: RIPK1
RIPK2 = system: RIPK2
RIPK4 = system: RIPK4
RIPK5 = system: RIPK5
ROCK1 = system: ROCK1
ROCK2 = system: ROCK2
ROS1 = system: ROS1
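Note: KINOMEscan kinase panel screen.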

## COc1cc2c(Nc3ccc(NC(=O)c4ccccc4)cc3)ncnc2cc1OCCCN1CCOCC1 [GSK301329]
PRKD3
  %Inh: 0%
PRKG1
  %Inh: 0%
PRKG2
  %Inh: 21%
PRKR
  %Inh: 0%
PRKX
  %Inh: 22%
PRP4
  %Inh: 0%
PYK2
  %Inh: 0%
QSK
  %Inh: 18%
RAF1
  %Inh: 1%
RET
  %Inh: 79%
RIOK1
  %Inh: 26%
RIOK2
  %Inh: 14%
RIOK3
  %Inh: 21%
RIPK1
  %Inh: 0%
RIPK2
  %Inh: 55%
RIPK4
  %Inh: 0%
RIPK5
  %Inh: 2%
ROCK1
  %Inh: 1%
ROCK2
  %Inh: 0%
ROS1
  %Inh: 3%

## COc1cc2ncn(-c3cc(OCC4CCCCC4)c(C(N)=O)s3)c2cc1OC [GSK204559]
PRKD3
  %Inh: 2%
PRKG1
  %Inh: 9%
PRKG2
  %Inh: 0%
PRKR
  %Inh: 0%
PRKX
  %Inh: 10%
PRP4
  %Inh: 0%
PYK2
  %Inh: 0%
QSK
  %Inh: 12%
RAF1
  %Inh: 9%
RET
  %Inh: 17%
RIOK1
  %Inh: 90%
RIOK2
  %Inh: 5%
RIOK3
  %Inh: 67%
RIPK1
  %Inh: 2%
RIPK2
  %Inh: 0%
RIPK4
  %Inh: 0%
RIPK5
  %Inh: 0%
ROCK1
  %Inh: 0%
ROCK2
  %Inh: 0%
ROS1
  %Inh: 9%

## CN(c1cccc(CNc2nc(Nc3ccc4c(c3)CC(=O)N4)ncc2C(F)(F)F)c1)S(C)(=O)=O
PRKD3
  %Inh: 28%
PRKG1
  %Inh: 0%
PRKG2
  %Inh: 0%
PRKR
  %Inh: 0%
PRKX
  %Inh: 0%
PRP4
  %Inh: 0%
PYK2
  %Inh: 71%
QSK
  %Inh: 0%
RAF1
  %Inh: 0%
RET
  %Inh: 85%
RIOK1
  %Inh: 78%
RIOK2
  %Inh: 19%
RIOK3
  %Inh: 70%
RIPK1
  %Inh: 3%
RIPK2
  %Inh: 0%
RIPK4
  %Inh: 0%
RIPK5
  %Inh: 16%
ROCK1
  %Inh: 0%
ROCK2
  %Inh: 17%
ROS1
  %Inh: 89%

## Cc1ccc(C(=O)Nc2ccc(Oc3ccc4nc(NC(=O)C5CC5)cn4c3)c(F)c2)c(=O)n1-c1ccccc1
PRKD3
  %Inh: 0%
PRKG1
  %Inh: 5%
PRKG2
  %Inh: 0%
PRKR
  %Inh: 4%
PRKX
  %Inh: 0%
PRP4
  %Inh: 38%
PYK2
  %Inh: 19%
QSK
  %Inh: 0%
RAF1
  %Inh: 82%
RET
  %Inh: 100%
RIOK1
  %Inh: 0%
RIOK2
  %Inh: 0%
RIOK3
  %Inh: 9%
RIPK1
  %Inh: 99.9%
RIPK2
  %Inh: 12%
RIPK4
  %Inh: 0%
RIPK5
  %Inh: 0%
ROCK1
  %Inh: 0%
ROCK2
  %Inh: 0%
ROS1
  %Inh: 0%

## O=C(Nc1ccccc1)c1cccc(Oc2ccc3nccn3n2)c1
PRKD3
  %Inh: 1%
PRKG1
  %Inh: 2%
PRKG2
  %Inh: 0%
PRKR
  %Inh: 0%
PRKX
  %Inh: 70%
PRP4
  %Inh: 0%
PYK2
  %Inh: 0%
QSK
  %Inh: 0%
RAF1
  %Inh: 78%
RET
  %Inh: 0%
RIOK1
  %Inh: 0%
RIOK2
  %Inh: 11%
RIOK3
  %Inh: 8%
RIPK1
  %Inh: 15%
RIPK2
  %Inh: 0%
RIPK4
  %Inh: 26%
RIPK5
  %Inh: 0%
ROCK1
  %Inh: 34%
ROCK2
  %Inh: 0%
ROS1
  %Inh: 0%

## COc1ccc(Nc2nccc(N3CCC(NC(=O)c4cccc(C#N)c4)C3)n2)cc1 (stereo not drawn) [GSK1379730]
PRKD3
  %Inh: 0%
PRKG1
  %Inh: 12%
PRKG2
  %Inh: 15%
PRKR
  %Inh: 0%
PRKX
  %Inh: 0%
PRP4
  %Inh: 9%
PYK2
  %Inh: 18%
QSK
  %Inh: 2%
RAF1
  %Inh: 0%
RET
  %Inh: 28%
RIOK1
  %Inh: 34%
RIOK2
  %Inh: 0%
RIOK3
  %Inh: 5%
RIPK1
  %Inh: 0%
RIPK2
  %Inh: 0%
RIPK4
  %Inh: 0%
RIPK5
  %Inh: 0%
ROCK1
  %Inh: 25%
ROCK2
  %Inh: 14%
ROS1
  %Inh: 23%

## c1ccc(Oc2ccc(Nc3ccnc4ccc(-c5ccccn5)cc34)cc2)cc1 [GW407034]
PRKD3
  %Inh: 33%
PRKG1
  %Inh: 0%
PRKG2
  %Inh: 0%
PRKR
  %Inh: 0%
PRKX
  %Inh: 12%
PRP4
  %Inh: 4%
PYK2
  %Inh: 0%
QSK
  %Inh: 14%
RAF1
  %Inh: 19%
RET
  %Inh: 6%
RIOK1
  %Inh: 16%
RIOK2
  %Inh: 5%
RIOK3
  %Inh: 0%
RIPK1
  %Inh: 0%
RIPK2
  %Inh: 95.7%
RIPK4
  %Inh: 16%
RIPK5
  %Inh: 31%
ROCK1
  %Inh: 11%
ROCK2
  %Inh: 0%
ROS1
  %Inh: 10%

## CCN1CCN(CCCC(=O)Nc2n[nH]c3nc(-c4ccc(O)cc4)c(Br)cc23)CC1 [SB-731579]
PRKD3
  %Inh: 0%
PRKG1
  %Inh: 3%
PRKG2
  %Inh: 6%
PRKR
  %Inh: 0%
PRKX
  %Inh: 0%
PRP4
  %Inh: 0%
PYK2
  %Inh: 0%
QSK
  %Inh: 50%
RAF1
  %Inh: 17%
RET
  %Inh: 23%
RIOK1
  %Inh: 39%
RIOK2
  %Inh: 0%
RIOK3
  %Inh: 9%
RIPK1
  %Inh: 0%
RIPK2
  %Inh: 0%
RIPK4
  %Inh: 27%
RIPK5
  %Inh: 0%
ROCK1
  %Inh: 10%
ROCK2
  %Inh: 0%
ROS1
  %Inh: 8%

## C[C@@H](Oc1cc(-n2cnc3ccc(-c4ccncc4)cc32)sc1C(N)=O)c1ccccc1Cl [GSK483724]
PRKD3
  %Inh: 27%
PRKG1
  %Inh: 0%
PRKG2
  %Inh: 0%
PRKR
  %Inh: 0%
PRKX
  %Inh: 33%
PRP4
  %Inh: 23%
PYK2
  %Inh: 0%
QSK
  %Inh: 0%
RAF1
  %Inh: 11%
RET
  %Inh: 22%
RIOK1
  %Inh: 93%
RIOK2
  %Inh: 70%
RIOK3
  %Inh: 73%
RIPK1
  %Inh: 40%
RIPK2
  %Inh: 26%
RIPK4
  %Inh: 0%
RIPK5
  %Inh: 3%
ROCK1
  %Inh: 23%
ROCK2
  %Inh: 19%
ROS1
  %Inh: 42%
